According to PubChem BioAssay (Tox21):
Results filed as inconclusive are left out. Where a call stands in place of a potency, no number is given. The source made the active and inactive calls. Unless noted, the call rests on the fitted dose curve; in most records, active means well fitted curve in the direction sought with a large enough effect in the repeat runs; inconclusive means weak or mixed curves; inactive means no such curve, though single readings can be large; an effect the other way counts as inactive or inconclusive.

Key:
[1] = qHTS assay to identify aromatase inhibitors - cell viability counter screen (AID 743084);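 further: cells stimulated with testosterone during compound exposure; nearly all actives have a fitted effect of over 55% in size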; further: potency means the concentration at half of the fitted maximal effect
[2] = biological target: Aryl hydrocarbon receptor (Homo sapiens) (UniProt P35869); assay: qHTS assay to identify small molecule that activate the aryl hydrocarbon receptor (AhR) signaling pathway (AID 743085); further: nearly all actives have a fitted effect of over 15% in size; further: potency means the concentration at half of the fitted maximal effect;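 on activation: HG2L7.5c1 human HepG2 liver cells with stably integrated DRE-driven firefly reporter; series mostly up to about 70 µM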
Outline: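 Luminescence read-out: ONE-Glo reagent, 30 min at room temperature, in HG2L7.5c1 HepG2 reporter cells treated 24 h at 37C. Viability was measured beforehand by CellTiter-Fluor fluorescence after 30 min at 37C.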

[3] = biological target: Peroxisome proliferator-activated receptor gamma (Homo sapiens) (UniProt P37231); assay: qHTS assay to identify small molecule agonists of the peroxisome proliferator-activated receptor gamma (PPARg) signaling pathway (AID 743094; active means well fitted activation curve with a large enough effect in the signal ratio in the repeat runs, not every such curve was filed as active; the % refers to the signal ratio)
Outline: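 HEK293H PPARg-bla cells, 5 h settle at 37C/5% CO2; compound (DMSO) 17 h, 37C; B/G FRET substrate 1 h RT; fluorescence intensity read-out. qHTS format.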

[4] = biological target: Peroxisome proliferator-activated receptor gamma (Homo sapiens) (UniProt P37231); assay: qHTS assay to identify small molecule antagonists of the peroxisome proliferator-activated receptor gamma (PPARg) signaling pathway (AID 743191; calls by dose curve; further: series mostly up to about 63 µM; nearly all actives have a fitted effect of over 30% in size)
Outline: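 GeneBLAzer PPARg UAS-bla HEK293H cells, 5 h post-plating, exposed to compounds 17 h at 37C. LiveBLAzer B/G FRET substrate added for 1 h at room temperature; beta-lactamase reporter read by fluorescence intensity.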

[5] = qHTS assay to identify small molecule antagonists of the peroxisome proliferator-activated receptor gamma (PPARg) signaling pathway - cell viability counter screen (AID 743194); further: nearly all actives have a fitted effect of over 55% in size; further: potency means the concentration at half of the fitted maximal effect
Outline: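 Cytotoxicity counter screen in PPARg-bla HEK293H cells, same wells as reporter assay. Compounds plus 50 nM rosiglitazone (final) for 17 h at 37 C, then viability read by CellTiter-Glo luminescence.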

[6] = qHTS assay for small molecule agonists of the antioxidant response element (ARE) signaling pathway (AID 743202; active means well fitted activation curve with a large enough effect in the signal ratio in the repeat runs, not every such curve was filed as active; the % refers to the signal ratio; further: potency means the concentration at half of the fitted maximal effect)
Outline: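 HepG2 ARE-bla cells; 16 h treatment at 37 C; FRET-based beta-lactamase fluorescence read after 2 h substrate incubation at room temperature.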

[7] = qHTS assay for small molecule activators of the heat shock response signaling pathway - cell viability counter screen (AID 743209); further: nearly all actives have a fitted effect of over 50% in size; further: potency means the concentration at half of the fitted maximal effect
Outline: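 HSE-bla HeLa; 1500 cells/well; overnight 37 C, 5% CO2; compound 5 h 37 C; LiveBLAzer B/G substrate 2.5 h RT; CellTiter-Glo 30 min RT; luminescence.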

[8] = qHTS assay for small molecule activators of the heat shock response signaling pathway (AID 743210; active means well fitted activation curve with a large enough effect in the signal ratio in the repeat runs, with a control signal flat, not every such curve was filed as active; the % refers to the signal ratio;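 further: HeLa cells with beta-lactamase reporter driven by heat shock elements; series mostly up to about 63 µM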)
Outline: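 Following overnight attachment, HSE-bla HeLa cells received test compounds for 5 h at 37 C; beta-lactamase activity was then detected via FRET substrate fluorescence.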

[9] = qHTS assay to identify small molecule that activate the aryl hydrocarbon receptor (AhR) signaling pathway - cell viability counter screen (AID 743086); further: nearly all actives have a fitted effect of over 45% in size; further: potency means the concentration at half of the fitted maximal effect
Outline: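 HepG2-AhR-luc (HG2L7.5c1) cells, 4000/well, treated 24 h at 37 C with compound; viability measured as CellTiter-Fluor fluorescence after 30 min in the same wells as the luciferase read.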

[10] = qHTS assay for small molecule agonists of the antioxidant response element (ARE) signaling pathway - cell viability counter screen (AID 743203; calls by dose curve; further: nearly all actives have a fitted effect of over 55% in size)
Outline: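 Luminescence read-out (CellTiter-Glo, 30 min at room temperature) measured cell viability in the same wells as the ARE beta-lactamase reporter. HepG2 ARE-bla cells were treated with compounds for 16 hrs at 37C/5% CO2.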

Chain of Aryl hydrocarbon receptor (Homo sapiens) (P35869 whole entry, looked up): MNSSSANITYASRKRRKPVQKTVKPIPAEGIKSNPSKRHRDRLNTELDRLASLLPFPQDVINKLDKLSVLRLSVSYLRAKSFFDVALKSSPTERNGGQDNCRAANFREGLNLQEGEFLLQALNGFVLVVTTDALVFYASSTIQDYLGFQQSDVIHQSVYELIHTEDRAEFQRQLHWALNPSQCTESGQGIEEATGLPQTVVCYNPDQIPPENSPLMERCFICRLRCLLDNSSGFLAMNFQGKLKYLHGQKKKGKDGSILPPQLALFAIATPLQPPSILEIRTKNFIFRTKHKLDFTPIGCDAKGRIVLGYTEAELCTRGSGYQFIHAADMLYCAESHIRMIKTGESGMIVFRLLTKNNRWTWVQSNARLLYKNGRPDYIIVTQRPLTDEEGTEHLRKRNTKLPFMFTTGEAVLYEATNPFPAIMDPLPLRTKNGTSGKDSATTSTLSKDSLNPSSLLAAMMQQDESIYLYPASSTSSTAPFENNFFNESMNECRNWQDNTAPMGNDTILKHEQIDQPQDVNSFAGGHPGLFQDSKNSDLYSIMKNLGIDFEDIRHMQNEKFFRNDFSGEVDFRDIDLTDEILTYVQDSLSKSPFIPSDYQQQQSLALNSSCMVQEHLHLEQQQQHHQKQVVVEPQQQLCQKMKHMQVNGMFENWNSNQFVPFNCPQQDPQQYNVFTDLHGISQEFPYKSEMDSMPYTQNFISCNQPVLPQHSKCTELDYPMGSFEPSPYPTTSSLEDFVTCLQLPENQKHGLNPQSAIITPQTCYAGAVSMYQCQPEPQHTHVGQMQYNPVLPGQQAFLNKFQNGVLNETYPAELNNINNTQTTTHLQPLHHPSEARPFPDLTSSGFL
Chain of Peroxisome proliferator-activated receptor gamma (Homo sapiens) (P37231 whole entry, looked up): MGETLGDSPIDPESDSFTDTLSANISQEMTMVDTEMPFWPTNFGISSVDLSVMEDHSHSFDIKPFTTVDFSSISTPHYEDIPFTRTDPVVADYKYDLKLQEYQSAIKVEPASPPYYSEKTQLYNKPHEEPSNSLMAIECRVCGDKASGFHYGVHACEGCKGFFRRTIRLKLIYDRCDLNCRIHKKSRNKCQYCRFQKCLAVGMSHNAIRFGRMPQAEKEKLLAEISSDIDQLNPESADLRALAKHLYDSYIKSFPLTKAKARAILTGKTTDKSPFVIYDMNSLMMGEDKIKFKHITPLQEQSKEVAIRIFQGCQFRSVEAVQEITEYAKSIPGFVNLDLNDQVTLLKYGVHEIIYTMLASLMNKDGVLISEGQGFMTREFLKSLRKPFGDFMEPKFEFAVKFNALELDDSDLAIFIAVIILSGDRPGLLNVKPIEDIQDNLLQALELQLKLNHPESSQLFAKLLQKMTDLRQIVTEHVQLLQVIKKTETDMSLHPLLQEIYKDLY

SMILES | Potency [1] | Potency [2] | Potency [3] | Potency [4] | Potency [5] | Potency [6] | Potency [7] | outcome [8] | Potency [9] | Potency [10]
CCOC(=O)CC(=O)c1cc(F)c(Cl)nc1Cl | inactive | inactive | inactive | inactive | inactive | inactive | inactive | inactive |  | 
CN(C)CC/C=C1\c2ccccc2COc2ccccc21 | inactive | inactive |  |  | inactive | inactive | inactive | inactive | inactive | inactive
C[Si](C)O[Si](C)(C)O[Si](C)(C)O[Si](C)C | inactive | inactive | inactive | inactive |  | inactive | inactive |  |  | inactive
NC1CCN(c2nc3c(cc2F)c(=O)c(C(=O)O)cn3-c2ccc(F)cc2F)C1 (stereo not given) | inactive | inactive |  |  | inactive | 26.6 µM (active) | inactive |  | inactive | inactive
CC(C)(C)c1ccc(OCC2CO2)cc1 (stereo not given) | inactive | inactive |  |  | inactive | inactive | inactive |  | inactive | 
O=C(O)Cc1cc(I)c(Oc2ccc(O)c(I)c2)c(I)c1 | inactive | inactive |  |  | 24.5 µM (active) | 15.4 µM (active) | inactive |  | inactive | 
CN1CCC(=C2c3ccccc3CCc3sccc32)CC1 | inactive | inactive | inactive | inactive |  |  | inactive |  |  | inactive
CC(C)CCCC(C)CCO (stereo not given) | inactive | inactive | inactive | inactive | inactive | inactive | inactive |  |  | inactive
c1ccc(CNCc2ccccc2)cc1 | inactive | inactive | inactive | inactive | inactive | inactive | inactive | inactive |  | inactive
O=C(O)C1CCC(C(=O)O)CC1 (stereo not given) | inactive | inactive | inactive | inactive | inactive | inactive | inactive | inactive |  | inactive
SC1CCCC1 | inactive | inactive | inactive | inactive | inactive | inactive | inactive | inactive |  | 
CCCC[C@H]1CN(CC2CCOCC2)C(=O)OC12CCN(C1(C)CCN(C(=O)c3c(C)ncnc3C)CC1)CC2 | inactive | inactive | inactive | inactive | inactive | inactive | inactive |  |  | inactive
Nc1nc(N)c2nc(CNc3ccc(C(=O)N[C@@H](CCC(=O)O)C(=O)O)cc3)cnc2n1 | inactive | inactive |  |  |  |  | inactive |  | inactive | 
CN(C)C/C=C(/c1ccc(Br)cc1)c1cccnc1 | inactive | inactive | inactive | inactive | inactive | inactive | inactive |  |  | 
COC(=O)CSc1cc(N=c2sc(=O)n3n2CCCC3)c(F)cc1Cl | inactive | inactive | inactive | inactive | inactive |  | inactive |  |  | inactive
CCN(CC)CCNC(C(=O)OCCC(C)C)c1ccccc1 (stereo not given) | inactive | inactive | inactive | inactive | inactive | inactive |  | inactive |  | inactive
CC(C(=O)O)c1ccc(-c2ccccc2)c(F)c1 (stereo not given) | inactive | inactive |  |  | inactive |  | inactive | inactive | inactive | inactive
C[C@@H](C1=C(CCN(C)C)Cc2ccccc21)c1ccccn1 | inactive | inactive |  |  | inactive |  | inactive | inactive | inactive | 
CCc1nn(C2CCCCC2)c2cc(C3(C#N)CCC(C(=O)O)CC3)ccc12 (stereo not given) | 54.5 µM (active) | inactive |  |  | inactive | 27.3 µM (active) | inactive | inactive | 24.3 µM (active) | inactive
Cc1ncsc1CCO | inactive | inactive |  |  |  | inactive | inactive | inactive | inactive | inactive

SMILES | Potency [1] | Potency [2] | Potency [3] | Potency [4] | Potency [5] | Potency [6] | Potency [7] | outcome [8] | Potency [9] | Potency [10]
CC[C@H](C)[C@H](N)C(=O)O | inactive | inactive | inactive | inactive | inactive | inactive |  | inactive |  | 
O=C(O)c1cccc(N(Cc2cccnc2)c2ccc(OC(F)F)c(OC(F)F)c2)c1 | inactive | inactive |  |  | inactive |  | inactive | inactive | inactive | inactive
O=C(CC(=O)c1ccccc1)c1ccccc1 | inactive | 65.7 µM (active) | inactive |  | inactive | 23.3 µM (active) | inactive | inactive |  | inactive
CC(=O)Nc1ccc(/C=N/NC(N)=S)cc1 | inactive | inactive | inactive | inactive | inactive | inactive | inactive | inactive |  | inactive
O=C(O)Cc1sc(-c2ccccc2)nc1-c1ccc(Cl)cc1 | inactive | 10.6 µM (active) |  |  | inactive | inactive | inactive | inactive | inactive | inactive
CCN(CC)CCOc1ccc2c(c1)C(=O)c1cc(OCCN(CC)CC)ccc1-2 | inactive | inactive | inactive | inactive | 29.8 µM (active) |  | inactive |  |  | 
CC1(C)[C@H]2CC[C@]1(C)[C@H](O)C2 | inactive | inactive |  |  | inactive | inactive | inactive | inactive | inactive | 
CCCCCCc1ccc(N)cc1 | inactive | inactive |  |  | inactive |  | inactive | inactive | inactive | 
C=C(C)C(=O)OC(C)C | inactive | inactive | inactive | inactive | inactive | inactive | inactive |  |  | inactive
CCCCCCCCCC=O | inactive | inactive |  |  | inactive |  | inactive | inactive | inactive | inactive
CCCCOc1ccc(CC(=O)NO)cc1 | inactive | inactive | inactive | inactive | inactive |  | inactive | inactive |  | 
O=C1c2cccc(O)c2C(=O)c2c(O)cc(CO)cc21 | inactive | inactive |  |  | inactive |  | inactive | inactive | inactive | 
CC(=O)SCc1ccco1 | inactive | inactive | inactive | inactive | inactive |  | inactive |  |  | inactive
Cc1cc(CC(=O)O)c(C)n1-c1ccc(Cl)cc1 | inactive | inactive |  |  | inactive |  | inactive | inactive | inactive | 
N[C@H]1C(O)O[C@H](CO)[C@H](O)[C@@H]1O (stereo not given in full) | inactive | inactive | inactive | inactive | inactive | inactive | inactive | inactive |  | inactive
CCCCCCCCCCCCC(=O)O | inactive | inactive |  |  | inactive |  |  |  | inactive | inactive
Nc1nc(CC(=O)O)cs1 | inactive |  | inactive | inactive | inactive | inactive | inactive | inactive | inactive | inactive
O=C(Cl)c1ccc([N+](=O)[O-])cc1 | inactive |  | inactive | inactive | inactive | inactive | inactive | inactive | inactive | inactive
O=C(O)COC(=O)Cc1ccccc1Nc1c(Cl)cccc1Cl | inactive | inactive |  |  | inactive | inactive | inactive |  |  | inactive
Oc1ccc(C(O)CNCCCCCCNCC(O)c2ccc(O)c(O)c2)cc1O (stereo not given) | 21.1 µM (active) | inactive |  | inactive | inactive |  | inactive |  |  | inactive

SMILES | Potency [1] | Potency [2] | Potency [3] | Potency [4] | Potency [5] | Potency [6] | Potency [7] | outcome [8] | Potency [9] | Potency [10]
Oc1ccc(O)c2c(O)cccc12 | inactive | 12.1 µM (active) |  |  | inactive |  | inactive |  |  | inactive
C=CC(=O)OCC(C)OCC(C)OCC(C)OC(=O)C=C (stereo not given) | 48.6 µM (active) | inactive |  |  | inactive |  | 15.5 µM (active) |  |  | inactive
N#Cc1c(F)cccc1F | inactive | inactive | inactive |  | inactive | inactive | inactive | inactive |  | inactive
O=C1[C@H](CC[C@H](O)c2ccc(F)cc2)[C@@H](c2ccc(O)cc2)N1c1ccc(F)cc1 | inactive |  | inactive |  | inactive |  | inactive |  | inactive | 
Cc1ccccn1 | inactive |  |  |  | inactive | inactive | inactive | inactive | inactive | inactive
N#CCCNCCC#N | inactive |  | inactive | inactive | inactive | inactive | inactive | inactive | inactive | inactive
C1CCC2OC2C1 (stereo not given) | inactive |  | inactive | inactive |  |  | inactive | inactive | inactive | inactive
Cc1nc2ccccc2n1Cc1ccc(Cl)cc1 | inactive | inactive | inactive |  | inactive |  | inactive |  |  | 
CN(C)CCCNCCCN | inactive | inactive | inactive |  |  |  | inactive | inactive |  | inactive
CCCCC(CC)COCCCN (stereo not given) | inactive | inactive |  |  | inactive | inactive | inactive |  |  | inactive
CNCC[C@@H](Oc1ccccc1C)c1ccccc1 | inactive | inactive |  |  | inactive |  |  |  |  | inactive
O=C(c1ccc(O)cc1)c1ccc(O)cc1 | inactive |  | inactive | inactive | inactive | inactive | inactive |  | inactive | 
ClC(Cl)(Cl)c1ccc(C(Cl)(Cl)Cl)cc1 | inactive |  | inactive |  | inactive | inactive | inactive | inactive | inactive | inactive
CCCCOc1cc(C(=O)OCCN(CC)CC)ccc1N | inactive |  | inactive | inactive | inactive |  |  | inactive | inactive | inactive
CCCc1ccccc1 | inactive |  |  | inactive | inactive |  | inactive |  | inactive | inactive
O=S1(=O)N=C(O)c2ccccc21 | inactive |  |  |  | inactive | inactive | inactive |  | inactive | 
CCOc1cc(OCC)c(C(=O)CCC(=O)O)cc1OCC | inactive | inactive |  |  | inactive |  | inactive |  |  | 
CN1CCN(C2=Nc3cc(Cl)ccc3Nc3ccccc32)CC1 | inactive | inactive |  |  | inactive |  | inactive |  |  | inactive
Cc1cccc(OCCOc2cccc(C)c2)c1 | inactive |  | inactive | inactive | inactive | inactive | inactive | inactive | inactive | inactive
